# Data published in PubChem BioAssay (NCI).
# The panel holds about 83,000 compounds, 20% with a hit somewhere; the sample as a whole holds those more often.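 Activity criterion: percent growth below 10, measured after cells in 96-well plates were exposed to a single compound concentration for 48 hours.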 Unmarked numbers belong to inactive results. Calls of active or inactive are those of the source.
# System: A498 renal
# Test: NCI-60 one-dose screen, 48 h (100 = growth as untreated, 0 = no growth, -100 = all killed)
# Settings: 10 µM unless noted
# Protocol: Growth inhibition of the A498 human tumor cell line is measured as a screen for anti-cancer activity. Cells are grown in 96 well plates and exposed to the test compound for 48 hours. Compounds are tested at a single concentration, which is 10^-5 M for most compounds. The reported endpoint is percent growth (GI% or GIPRCNT), where numbers from 0 - 100% represent growth inhibition, and numbers from -100% - 0 represent cell death. For example, a value of 40 represents 60% growth inhibition. A value of 0 means no net growth occurred over the course of the experiment. A value of -40 indicates 40% of cells at the beginning of the experiment died by the end of the experiment. A value of -100 means all cells are dead at the end of the experiment.
# NCI-60 Human Tumor Cell Lines Screen was performed using the standard one-dose NCI protocol, which is described in more detail at https://dtp.cancer.gov/discovery_development/nci-60/default.htm.
# Compounds with GIPRCNT values below 10 were considered active. Activity score was based on GIPRCNT using the following formula: […]
# Score is 0 for GIPRCNT values of 100 or above, 50 for GIPRCNT values of 0, and 100 for GIPRCNT values of -100.
row,SMILES,growth
1,O=C(CCl)NCNC(=O)CCl,109%
2,COc1cc(C2(C#N)CCN(C)CC2)cc(OC)c1OC,88.4%
3,O=C(/C=C/c1ccccc1)N[C@@H](CO)Cc1cnc[nH]1,115%
4,CCOc1cc(C=C(C#N)C#N)cc(Br)c1O,96.4%
5,CC(=O)O[C@H]1CCC2(C)C(=CCC3C2CCC2(C)/C(=N/OC(=O)c4ccc(N(CCCl)CCCl)cc4)CCC32)C1 (stereo not given in full),57%
6,Nc1ccc(N)c2c1Oc1ccccc1O2,92.9%
7,CC1(C)N=C(N)N=C(N)N1c1ccc(OCCCCOc2ccc(S(=O)(=O)F)cc2)c(Cl)c1,29.3%
8,CC12CCC(=O)C=C1C(O)CC1C2CCC2(C)C(O)CCC12 (stereo not given),89.6%
9,C/C(=C\c1cc(C(F)(F)F)n(-c2ccc(N)cc2)n1)[C@@H]1C[C@@H]2O[C@]2(C)CCC[C@H](C)[C@H](O)[C@@H](C)C(=O)C(C)(C)[C@@H](O)CC(=O)O1,-0.114% (active)
10,COc1ccc(C(=O)c2ccc([As]=O)cc2)cc1 (stereo not given),-100% (active)
11,O=C(O)CC(Br)C(=O)CBr (stereo not given),104%
12,CC[C@]12C=CCN3CC[C@@]4(c5ccc(OC)cc5N(C)[C@H]4[C@@](O)(C(=O)OC)[C@@H]1OC(=O)CCCN1CCN(CCCC(=O)O[C@@H]4[C@]5(CC)C=CCN6CC[C@@]7(c8ccc(OC)cc8N(C)[C@H]7[C@@]4(O)C(=O)OC)[C@@H]65)CC1)[C@@H]32,-58.2% (active)
13,Cc1cc(NC(=O)CCc2ccc(N3C(N)=NC(N)=NC3(C)C)cc2)ccc1S(=O)(=O)F,59.8%
14,O=C(N/N=C/c1ccc([N+](=O)[O-])o1)c1cc([N+](=O)[O-])cc([N+](=O)[O-])c1O,79.7%
15,NC(=O)SCC(=O)Nc1ccc([As](=O)(O)O)cc1,113%
16,C=CCN1C(=O)C(CC)(CCC(C)C)C(=O)NC1=S (stereo not given),112%
17,OB([O][Hg][c]1ccccc1)[O][Hg][c]1ccccc1,-31.2% (active)
18,CCCC(C)(C)c1ccc2c(c1)OC(C)(C)[C@@H]1CC=C(C)C[C@@H]21,83.9%
19,CCC(C)[C@H]1O[C@]2(C=C[C@@H]1C)C[C@@H]1C[C@@H](C/C=C(\C)[C@@H](OC3C[C@H](OC)C(O[C@H]4C[C@H](OC)[C@@H](O)[C@H](C)O4)[C@H](C)O3)[C@@H](C)/C=C/C=C3\CO[C@@H]4[C@H](O)C(C)=C[C@@H](C(=O)O1)[C@]34O)O2 (stereo not given in full),-24.9% (active)
20,ClCCN(CCCl)c1ccc(/C=C\c2ccnc3ccccc23)cc1,68.2%

row,SMILES,growth
1,CC12CCC(=O)C=C1CCC1C2CCC2(C)C(C(=O)COC(=O)Cc3ccc(N(CCCl)CCCl)cc3)CCC12 (stereo not given),69.8%
2,NCCc1cc(O)c(O)cc1O,122%
3,O=C(NCCNC(=O)c1ccc([As](O)O)cc1)c1ccc([As](O)O)cc1,92%
4,C[CH2][Pb]([CH2]C)([CH2]C)[O]C(=O)COc1ccccc1,-2.32% (active)
5,CCN1CC2(CN(CC)C1=S)C(=O)NC(=O)NC2=O,112%
6,O=[N+]([O-])c1ccc(/C=C/C=C/c2ccc(S(=O)(=O)F)cc2)c(Cl)c1,100%
7,CC(=O)[O][Hg][c]1nc2c(c(=O)n(C)c(=O)n2C)n1C,125%
8,C=CCc1ccc(OC(=O)Cc2ccccc2)c(OC)c1,97.4%
9,CC(=O)[O][Hg][c]1ccccc1,-46.6% (active)
10,CC1(C)N=C(N)N=C(N)N1c1cccc(C(=O)Nc2cccc(S(=O)(=O)F)c2)c1,73.9%
11,O=C1NC(=O)C(=Cc2cn(Cc3ccccc3)c3ccccc23)C(=O)N1,-72.6% (active)
12,O=C(CCCN1CCC2(CC1)C(=O)NCN2c1ccc(F)cc1)c1ccc(F)cc1,106%
13,COc1cc[c]([Hg][Cl])cc1,84.8%
14,Cc1cc(CCl)c(C)cc1CCl,84.6%
15,CC1(C)N=C(N)N=C(N)N1c1ccc(OCCCCNC(=O)Nc2cccc(S(=O)(=O)F)c2)c(Cl)c1,90.3%
16,O=C1NC(=O)C(CN2C(=O)C3(c4ccccc42)[C@H](Cl)C(=O)N3c2ccccc2)C(=O)N1 (stereo not given in full),105%
17,O1[As]2O[As]3O[As]1O[As](O2)O3,2.98% (active)
18,CC(N)Cc1ccc(O)cc1 (stereo not given),80.7%
19,COc1ccc(C2=NN(c3ccccc3)C(c3sc(N(CCCl)CCCl)nc3Cl)C2)cc1 (stereo not given),122%
20,CC(=O)Nc1ccc(Cc2ccc(NC(C)=O)cc2)cc1,129%
